In PubChem BioAssay AID540308 (The Scripps Research Institute Molecular Screening Center, 2011) one finds activation data, which are given here for 36 compounds.

SMILES strings stand for the structures. Hit rate of the full screen: of about 360,000 compounds, about 3,500 (0.97%) were called active. This excerpt belongs to a sample that is enriched for actives. Values without a mark were called inactive.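 Rule for the calls: active = activation above a per-plate cutoff, the mean activation of sample wells on that plate plus 3 SD (cut at about 8% in these data); inactive = the rest.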

Sequence of Melanocortin receptor 4 (Homo sapiens) (P32245 whole entry, looked up): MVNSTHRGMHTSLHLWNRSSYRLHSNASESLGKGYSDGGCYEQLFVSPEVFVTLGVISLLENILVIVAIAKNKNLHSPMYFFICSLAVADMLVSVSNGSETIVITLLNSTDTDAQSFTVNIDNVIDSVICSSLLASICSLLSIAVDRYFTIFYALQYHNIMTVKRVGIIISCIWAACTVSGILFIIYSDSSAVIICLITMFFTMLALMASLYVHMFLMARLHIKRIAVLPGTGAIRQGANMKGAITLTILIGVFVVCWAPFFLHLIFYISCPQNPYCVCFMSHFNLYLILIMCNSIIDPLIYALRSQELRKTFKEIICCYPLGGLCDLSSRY

The test has as its target Melanocortin receptor 4 (Homo sapiens) (UniProt P32245). The test can be described thus: MC4R agonists recruiting beta-arrestin, primary screen, cell-based, luminescence, agonist arm of biased-ligand search (AID 540308). As to conditions: U2OS MC4R beta-arrestin complementation, at 8.9 µM, stronger effect = higher value, percent of melanotan II response, DMSO zero.
For `CN(C)CCN(C(=O)C1=COCCO1)c1nc2ccc(Cl)cc2s1`, the activation was 1.13%. Regarding `O=C(O)COc1ccc(/C=N/O)cc1Br`, the activation is -1.99%. Then `Cc1ccc(C)c(C(=O)COC(=O)Cn2[nH]c(=O)c3ccccc3c2=O)c1`, with -1.85%. To `CC(=O)Nc1ccc(OC(=O)COc2ccc(Br)cc2)cc1` belongs -0.49%. Regarding `CCOc1ccc(C(=O)Nc2ccc(S(=O)(=O)NCC3CCCO3)cc2)cc1OCC` (stereo unspecified), the activation is -3.73%. Then `Cc1cccc(C)c1Cn1c(C)c(C(=O)NCc2cccc(Cl)c2)sc1=O`, with -0.04%; and `CS(=O)(=O)N1CCCCC1c1cc(C(=O)NCc2ccccc2)no1` (stereo unspecified), with 0.31%; and `COc1cccc(NC(=O)CN(C)C(C)C(=O)Nc2ccc(C#N)cc2)c1` (stereo unspecified), with -2.21%.

For the compound `CCCCCC(=O)N1C[C@H](O)[C@@H](n2cc(COC(=O)c3ccccc3)nn2)C[C@@H]1c1ccc(C)cc1`, the activation was 0.09%.

As for `COc1cncc(-c2cnc3sc(NCCc4ccccn4)nn23)c1`, the activation was -0.85%.

`O=C(N[C@@H](Cc1ccccc1)C(=O)OCc1ccccc1)c1nc[nH]c1C(=O)N[C@@H](Cc1ccccc1)C(=O)OCc1ccccc1`: the activation was 0.69%. To `COc1cc(Cn2c3ccc(NC(=O)CC(C)c4ccccc4)cc3c(=O)n2C)ccc1F` (stereo unspecified) belongs 1.46%; to `CC1=C(C/C=C(\C)CCCC(C)CCCC(C)CCCC(C)C)C(=O)c2ccccc2C1=O` (stereo unspecified), -1.56%; to `O=C(COC(=O)c1cccc(Br)c1)Nc1cccc2c1C(=O)c1ccccc1C2=O`, 22.1% (active). To `COc1cc(CNc2ncnc3c2ncn3[C@H]2CN(Cc3cccs3)C[C@@H](CO)O2)cc(OC)c1OC` belongs 1%. To `OC(c1ccc(Cl)cc1)c1ncc(-c2ccc(Cl)cc2)[nH]1` (stereo unspecified) belongs 1.64%.

On to `CC(=O)c1cccc(-c2cnc3c(NC=O)cc(-c4ccc(N(C)C)cc4)cn23)c1`, for which the activation is 10% (active). On to `Cc1ccc(S(=O)(=O)N/N=C\c2cc3c(cc2[N+](=O)[O-])OCO3)cc1`, for which the activation was -2.43%. Then `CCc1nc2c(OCC(=O)C(C)(C)C)cccn2c1N(C)C(=O)c1ccccc1F`, with -1.02%; and `Cc1cccc(C)c1OC(=O)CSc1nnc(-c2ccccc2)o1`, with 15.5% (active). Then `COc1ccc(C(C)(O)c2nc(-c3cc(F)cc(F)c3)cs2)cc1` (stereo unspecified), with 3.01%; and `CCn1c(SCC(=O)Nc2cccc(F)c2)nnc1-c1cc2cc(Br)ccc2o1`, with 14.9% (active).

Consider `CCN1CCC2(CC1)N=C(c1ccc(F)cc1)C(=S)N2C(=O)c1ccc(C)cc1`, for which the activation is 11.5% (active). To `CCOC(=O)C1(C)CCCN(C(=O)c2ccc(N(C)C)cc2)C1` (stereo unspecified) belongs -1.51%; to `COc1cc(C#Cc2ccc3cc(CCCO)oc(=O)c3c2)cc(OC)c1`, -2.63%. Then `Cc1ccc(/C=N/NC(=O)COc2ccccc2-c2ccccc2)cc1`, with 1.38%.

Take `Cn1c(SCC(=O)Nc2cccc(NC(=O)c3cccs3)c2)nnc1-c1ccncc1`: the activation is 0.46%. Consider `Cc1cc(=O)n2nc(N3CCCC(C(=O)NCc4ccc(Cl)cc4)C3)sc2n1` (stereo unspecified), for which the activation was -1.57%. With `COc1cccc(-n2c(SCC(=O)NC3CCCCC3)nc3n[nH]c(C)c3c2=N)c1`, the activation was -1.4%. Turning to `CCCNC(=O)C1(C)CCN1C(=O)C1(c2ccccc2)CC1` (stereo unspecified), the activation was 1.14%. Then `O=C(CCCN1C(=O)/C(=C\c2ccco2)SC1=S)Nc1cccc2ccccc12`, with 13.9% (active); and `CCNC(=O)C1(C)CCN(C(=O)c2ccccc2)C1` (stereo unspecified), with 1.33%. In the case of `CC(=O)OC[C@@H]1CN(Cc2ccccc2)C[C@H](n2cnc3c(NCc4ccco4)ncnc32)O1`, the activation is -2.47%. With `COc1ccc(-n2nnc3c(=O)n(CC(=O)N4CCC(Cc5ccccc5)CC4)cnc32)cc1`, the activation was 3.13%. For `O=C(c1ccccc1Oc1ccccc1)N1CCN(c2ccc(F)cc2)CC1`, the activation was -0.88%. On to `O=C(NCc1ccccc1Cl)c1csc([C@@H]2O[C@H](CO)[C@@H](O)[C@H]2O)n1`, for which the activation was -0.25%.
